Outcome and AC50 data for 40 compounds are collected here from PubChem BioAssay (EPA / NIEHS).

SMILES strings stand for the structures. Active and inactive are the calls of the source. How the source made its calls: active means hit-call score of the fitted dose curve at least 0.9, where 1 is the maximum; inactive means score below 0.9.

This assay in a line: ATG_NRF2_ARE_CIS: Attagene CIS-FACTORIAL HepG2 Assay for human Nuclear Factor Erythroid 2 Related Factor 2 (NFR2) response to Antioxidant Response Elements (ARE) (AID 2282992). The following applies: HepG2 Attagene ARE/NRF2 reporter, transcription factor activity; actives raise or lower the signal. The protocol: ATG_CIS is a cell-based, multiplexed-readout assay that uses HepG2, a human liver cell line, with measurements taken at 24 hours after chemical dosing in a 24-well plate.ATG_NRF2_ARE_CIS is one of 52 assay component(s) measured or calculated from the ATG_CIS assay. It is designed to make measurements of mRNA induction, a form of inducible reporter, as detected with fluorescence intensity signals by Reverse transcription polymerase chain reaction (RT-PCR) and Capillary electrophoresis technology.Data from the assay component ATG_NRF2_ARE_CIS was analyzed into 1 assay endpoint. This assay endpoint, ATG_NRF2_ARE_CIS, was analyzed with bidirectional fitting relative to DMSO as the negative control and baseline of activity. Using a type of inducible reporter, measures of mRNA for gain or loss-of-signal activity can be used to understand the reporter gene at the transcription factor-level as they relate to the gene NFE2L2. Furthermore, this assay endpoint can be referred to as a primary readout, because this assay has produced multiple assay endpoints where this one serves a reporter gene function. To generalize the intended target to other relatable targets, this assay endpoint is annotated to the dna binding intended target family, where the subfamily is basic leucine zipper.
Human liver HepG2 cells are transiently transfected with multiple reporter transcription units (MRTUs) in 6-well plates using FuGene 6 reagent (Roche; 3 ml FuGene/1 mg DNA). The MRTU constructs are regulated by a cis-regulating element (promoter). […] A major difference between the CIS and TRANS system is that in CIS activities of endogenous TFs are measured, whereas the TRANS assay evaluates changes in activities of exogenous, chimeric NR-Gal4 proteins. […] At the end of 24 hour incubation, total RNA was isolated using TriZol reagent (Invitrogen). The isolated RNA is then reverse-transcribed using oligo(dT) primer and Mo-MLV reverse transcriptase (Invitrogen) with DNAse I (Ambion) treatment for 30 min. The one-tenth of the produced cDNA was amplified by PCR using Taq DNA polymerase (Invitrogen) and two reporter sequence-specific primers. The PCR products were fluorescently labeled by primer extension with 6-arboxyfluorescein (6-FAM) 5'-labeled reporter sequence-specific primer (2 min at 95 C, 20 s at 68 C and 10 min at 72 C) and these products were digested with 5U of HpaI (New England Biolabs) for 2h at 37 C. The fragments were purified using Qiaquick PCR columns (Qiagen), analyzed on an ABI 3130xL genetic analyzer (Applied Biosystems) with peak positions identified by using a set of X-rhodamine (ROX)-labeled MapMarker1000 molecular weight standards (BioVentures). The raw capillary electrophoresis data was processed using Attagraph software (Attagene).
With `CCOc1ccc(N)c([N+](=O)[O-])c1`, the compound was called inactive.

A word on the AC50: it is the concentration giving half of the maximal activity seen. `CC(CC=O)c1ccccc1` (stereo not given): the concentration at half-maximal activity (AC50) was 121 µM (active).

Regarding `COc1ccc(NC(C)=O)cc1N`, the call was inactive.

Regarding `C=C[Si](C)(C)O[Si](C)(C)C=C`, the result was inactive.

`O=C1CCCC(=O)O1`: the outcome was inactive.

Consider `OCCCS`, for which the call was inactive.

In the case of `COc1ccc(-c2coc3cc(O)ccc3c2=O)cc1`, the call was inactive.

Regarding `Cc1ccc(C(C)(C)C)cc1`, the call was inactive.

In the case of `CCN(CCC#N)c1ccc(N=Nc2c(Cl)cc([N+](=O)[O-])cc2Cl)cc1`, the outcome was inactive.

In the case of `CN1C(=O)N(C)C(O)C1O` (stereo not given), the call was inactive.

For the compound `CCCCCC(C)O` (stereo not given), the result was inactive.

With `CC(C)c1ccc(C#N)cc1`, the compound was classed as inactive.

On to `COCC(C)N` (stereo not given), for which the outcome was inactive.

Take `NC(=O)N=NC(N)=O`: the outcome was inactive.

`CC(=O)Nc1ccc2c(c1)Cc1cc(NC(C)=O)ccc1-2`: the compound was called inactive.

`CO[Si](OC)(OC)c1ccccc1`: the result was inactive.

`CC1=CC[C@H]2C[C@@H]1C2(C)C`: the call was inactive.

On to `N[C@H]1C(O)O[C@H](CO)[C@H](O)[C@@H]1O` (stereo not given in full), for which the compound was classed as inactive.

For the compound `CCOC(=O)NNc1nncc2ccccc12`, the result was inactive.

For `C1CN(SSN2CCOCC2)CCO1`, the AC50 was 18.8 µM (active).

Take `C=C1[C@H]2CC[C@@H]3[C@H]2C(C)(C)CCC[C@]13C`: the compound was called inactive.

As for `COC(=O)c1ccc2cc(C(=O)OC)ccc2c1`, the compound was classed as inactive.

As for `CC(=O)OCC(=O)[C@@]12N=C(C)O[C@@H]1C[C@H]1[C@@H]3CCC4=CC(=O)C=C[C@]4(C)[C@H]3[C@@H](O)C[C@@]12C`, the compound was called inactive.

As for `O=C1C(N(CO)C(=O)NCO)N(CO)C(=O)N1CO` (stereo not given), the call was inactive.

For `S=C(NC1CCCCC1)NC1CCCCC1`, the outcome was inactive.

With `CCCCC(CC)COCC1CO1` (stereo not given), the call was inactive.

As to `CN(C)c1ccc(N=Nc2ccccc2C(=O)O)cc1`, the concentration at half-maximal activity (AC50) was 4.76 µM (active).

As to `C=C(C)[C@H]1CC=C(C)CC1`, the compound was called inactive.

Consider `Cc1ccc(N)c([N+](=O)[O-])c1`, for which the compound was called inactive.

Take `[Cl][In]([Cl])[Cl]`: the AC50 was 17.6 µM (active).

In the case of `COC(F)(F)C(F)(C(F)(F)F)C(F)(F)F`, the outcome was inactive.

Take `C1=CCCC1`: the outcome was inactive.

As to `C[C@]12CCC(=O)C=C1CC[C@@H]1[C@@H]2C(=O)C[C@@]2(C)[C@H]1CC[C@]2(O)C(=O)CO`, the result was inactive.

Consider `c1ccc(CNCc2ccccc2)cc1`, for which the outcome was inactive.

With `CCOC(F)(F)C(F)(F)C(F)(F)C(F)(F)F`, the result was inactive.

Regarding `COC(=O)c1c(C)cc(O)c(C)c1O`, the compound was classed as inactive.

On to `CCCCCCCC/C=C\CCCCCCCC(=O)O`, for which the concentration at half-maximal activity (AC50) is 100 µM (active).

As for `CCCCCCCCCCOS(=O)(=O)O`, the concentration at half-maximal activity (AC50) was 99.5 µM (active).

Consider `CC(C)c1ccc(C=O)cc1`, for which the call was inactive.

Consider `O=C(O)c1cc2ccccc2nc1C(=O)O`, for which the result was inactive.
